ChEMBL document CHEMBL3988442, “University of Dundee, Small-Polar-MMV Screening Library” (2021)
Hit rate of the full screen: of about 67,000 compounds, about 300 (0.45%) showed an effect of 50% or more. The entries come from a sample that favours strong results as a whole.

Biological target: Polyketide synthase Pks13 (Mycobacterium tuberculosis (strain ATCC 25618 / H37Rv)) (UniProt I6X8D2)
Experiment: Mycobacterium tuberculosis Polyketide synthase 13 Thioesterase (PKS13)
Assay type: functional
Set-up: scale not given: in the data most compounds retested in dose-response had high values
Settings: 30 µM

Chain of Polyketide synthase Pks13 (Mycobacterium tuberculosis (strain ATCC 25618 / H37Rv)) (I6X8D2 whole entry): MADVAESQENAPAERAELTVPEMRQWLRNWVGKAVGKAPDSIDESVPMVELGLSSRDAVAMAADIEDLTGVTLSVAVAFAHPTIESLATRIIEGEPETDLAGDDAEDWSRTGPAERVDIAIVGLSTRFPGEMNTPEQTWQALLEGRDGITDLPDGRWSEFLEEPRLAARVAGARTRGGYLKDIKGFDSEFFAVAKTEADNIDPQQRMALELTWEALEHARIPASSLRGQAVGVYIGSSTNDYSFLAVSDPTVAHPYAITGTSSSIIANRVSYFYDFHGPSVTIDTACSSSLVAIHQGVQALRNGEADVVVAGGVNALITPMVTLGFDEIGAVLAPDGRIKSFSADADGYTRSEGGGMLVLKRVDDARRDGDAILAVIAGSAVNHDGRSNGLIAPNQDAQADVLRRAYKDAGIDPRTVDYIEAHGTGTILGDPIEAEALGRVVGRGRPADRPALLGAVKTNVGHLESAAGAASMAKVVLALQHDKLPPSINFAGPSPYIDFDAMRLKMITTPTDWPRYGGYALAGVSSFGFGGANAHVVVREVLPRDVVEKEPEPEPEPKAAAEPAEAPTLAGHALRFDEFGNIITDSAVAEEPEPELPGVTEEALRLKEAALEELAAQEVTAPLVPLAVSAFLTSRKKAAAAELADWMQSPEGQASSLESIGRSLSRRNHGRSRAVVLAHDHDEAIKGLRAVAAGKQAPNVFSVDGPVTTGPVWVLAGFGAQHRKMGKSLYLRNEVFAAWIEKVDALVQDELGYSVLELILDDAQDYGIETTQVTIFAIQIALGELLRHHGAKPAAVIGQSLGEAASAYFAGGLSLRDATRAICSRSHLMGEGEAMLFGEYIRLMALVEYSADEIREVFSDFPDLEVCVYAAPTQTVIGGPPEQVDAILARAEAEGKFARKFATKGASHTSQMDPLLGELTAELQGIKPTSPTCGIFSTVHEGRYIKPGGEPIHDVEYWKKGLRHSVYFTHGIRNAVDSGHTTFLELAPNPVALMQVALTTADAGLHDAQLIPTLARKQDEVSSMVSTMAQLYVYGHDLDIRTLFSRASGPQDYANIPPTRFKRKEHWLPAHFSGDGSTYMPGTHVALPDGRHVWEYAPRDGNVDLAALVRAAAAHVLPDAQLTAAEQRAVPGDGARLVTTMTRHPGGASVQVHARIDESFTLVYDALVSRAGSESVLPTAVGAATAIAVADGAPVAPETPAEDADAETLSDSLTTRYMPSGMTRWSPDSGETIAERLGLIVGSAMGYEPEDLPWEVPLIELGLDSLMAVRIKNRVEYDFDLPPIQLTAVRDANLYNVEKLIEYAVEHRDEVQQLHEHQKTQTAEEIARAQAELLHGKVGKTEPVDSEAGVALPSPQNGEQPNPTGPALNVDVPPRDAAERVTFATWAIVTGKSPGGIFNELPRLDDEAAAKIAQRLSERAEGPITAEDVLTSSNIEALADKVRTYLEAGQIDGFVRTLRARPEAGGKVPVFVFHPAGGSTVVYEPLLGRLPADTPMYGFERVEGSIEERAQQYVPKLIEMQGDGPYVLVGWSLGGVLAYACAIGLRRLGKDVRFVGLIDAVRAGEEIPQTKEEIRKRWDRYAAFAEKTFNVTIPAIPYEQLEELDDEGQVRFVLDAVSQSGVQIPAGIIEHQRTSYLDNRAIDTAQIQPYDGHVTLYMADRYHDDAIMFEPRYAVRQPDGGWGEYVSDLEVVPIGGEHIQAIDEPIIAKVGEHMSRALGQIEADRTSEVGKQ

Compared with `CCS(=O)(=O)N1C[C@H]2CC[C@](O)(c3ccc(C)cc3)[C@H]2C1`, `COc1ccc(C(=O)N2CC[C@@H]3[C@H](CC2)N(C)CCS3(=O)=O)cc1` is lower in Percent Effect: 8.05% for the first, -17.1% for the second.

Going from `Cn1nc(C2CCCN(Cc3ccccc3)C2)c2nccnc21` (centres undefined) to `Cn1nc(C2CCCN(Cc3cccs3)C2)c2nccnc21` (centres undefined), the Percent Effect rises from 3.08% to 13%.

First: Cc1ccc(CN2CCCC(c3nn(C)c4nccnc34)C2)s1 (centres undefined)
Second: Cc1cc(CN2CC[C@H]3C(=O)N(c4ccsc4)CCO[C@H]3C2)no1
The Percent Effect of the first is higher: 115% for the first, -5.2% for the second.

First: Cc1csc([C@H]2C[C@@H]3CCN(C(=O)c4cnccn4)C[C@H]3O2)n1
Second: COc1ncccc1C(=O)N1CC[C@H]2C[C@@H](C)O[C@@H]2C1
The Percent Effect of the first is lower: -30.8% for the first, -30.1% for the second.

First: CCn1cc(-c2cc(-c3cc(CN(C)C)cs3)nc(N)c2C#N)c(C)n1
Second: CCn1cc(-c2cc(-c3cc(CC(=O)O)cs3)nc(N)c2C#N)c(C)n1
The Percent Effect of the first is higher: 76.9% for the first, -51.8% for the second.

First: Cc1nn(C)c(C)c1-c1cc(-c2cc(CC(=O)O)cs2)nc(N)c1C#N
Second: Cc1ccc2nc(-c3cnc(N)nc3)cc(C(=O)N(C)C)c2c1
The Percent Effect of the first is higher: 47.9% for the first, 1.85% for the second.

First: COCCN1C[C@H]2CN(Cc3cccc(OC(F)(F)F)c3)CCN2C1=O
Second: COCCN1C[C@H]2[C@@H](C1)N(C(=O)COc1ccccc1)CC[C@H]2OC
The Percent Effect of the first is lower: -30.8% for the first, -22.6% for the second.

Going from `CC(C)(C)OC(=O)N1CCCCC1C(=O)NCc1cc[nH]n1` (centres undefined) to `Cc1ccc(CNC(=O)C2CCCCN2C(=O)OC(C)(C)C)cn1` (centres undefined), the Percent Effect rises from -18.2% to 56.8%.

Going from `Cc1cc(CNC(=O)[C@H]2CCCCN2C(=O)OC(C)(C)C)on1` to `CCn1nc(C)cc1C(=O)N1C[C@@H]2C[C@@H](c3nnc(C)[nH]3)O[C@@H]2C1`, the Percent Effect falls from -8.92% to -31.5%.

First: COc1cc(N2C[C@@H]3COC[C@]3(COCc3cccc(C)n3)C2)ncn1
Second: Fc1cccc(CN2C[C@@H]3CN(c4ncccn4)C[C@@H]3C2)c1
The Percent Effect of the first is lower: -18.9% for the first, -4.52% for the second.

First: COc1ccc2nc(C[C@@H]3C[C@@H](C(C)C)[C@H](CN(C)C)C=C3C)[nH]c2n1
Second: COc1ccc2nc(C[C@@H]3C[C@@H](C(C)C)[C@H](CN)C=C3C)[nH]c2n1
The Percent Effect of the first is lower: -71.1% for the first, 56.2% for the second.

First: COc1ccc2[nH]c(C[C@@H]3C[C@@H](C(C)C)[C@H](CN(C)C)C=C3C)nc2c1
Second: COc1ccc2c(C(=O)N(C)C)cc(-c3cnc(N)nc3)nc2c1
The Percent Effect of the first is lower: 1.51% for the first, 75.3% for the second.

Compared with `CN(C)C(=O)c1cc(-c2cnc(N)nc2)nc2cc(F)ccc12`, `CN(C)c1cnn(Cc2nc3ccccc3n2C)c(=O)c1` is lower in Percent Effect: -19.1% for the first, -19.4% for the second.

Compared with `Cn1c(Cn2ncc(N3CCCC3)cc2=O)nc2ccccc21`, `Cn1c(Cn2ncc(N3CCCCC3)cc2=O)nc2ccccc21` is higher in Percent Effect: -18.2% for the first, 91% for the second.

Work on `c1ccc(NC[C@@H]2CCC[C@@H]3CN(Cc4cccnc4)C[C@@H]32)nc1` yielded a Percent Effect of -17.4%.
